Reference: the supplement of paper PMC10849652
Of roughly 7,900 targets only a part is listed; those with a hit were picked by preference. About 0.6% of all pairs of compound and target were hits. Unmarked numbers belong to inactive results.

Assays:
Assay in all cases: log2 fold change, soluble protein after heating vs DMSO (PISA); higher = thermal stabilisation; K562 cells, 10 uM, 30 min; active = over 0.2 and 3.5 SD of the protein, either way, in both replicates (recomputed)
erlotinib = compound: C#Cc1cccc(Nc2ncnc3cc(OCCOC)c(OCCOC)cc23)c1 [erlotinib]
Procedure, shortened: (§1)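 Quantification of soluble protein used TMTpro 16plex LC-MS/MS, with channel sums equalised. Samples were the supernatant after 21,000xg for 90 min of pooled aliquots from K562 cells (2×10^6 cells/mL) treated with 10 μM compound for 30 min, heated for 3 min over 48°C-58°C, and extracted in PBS with 0.5% NP-40 at 4°C. Values, from duplicates, describe thermal stability against control samples on a log2 fold-change scale.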

[1] = compound: C/C(=N\NC(=O)C1=CC(=CC=C1)S(=O)(=O)N2CCOCC2)/C3=C(C=CC(=C3)Cl)O
Procedure, shortened: as §1

[2] = compound: C1=CC(=C(C=C1Cl)C2=NC3=NC=CN=C3C(=N2)NC4=CC=NC=C4)F
Procedure, shortened: as §1

[3] = compound: C1=CC(=CC=C1C2=NC3=C(N2)C=C(C=C3)C(=O)N)OC4=CC=C(C=C4)Cl
Procedure, shortened: as §1

[4] = compound: C1=CC2=C(C=CC(=C2)/C=C\3/C(=O)NC(=NCC4=CC=CS4)S3)N=C1
Procedure, shortened: as §1

[5] = compound: C1=CC2=NC=CN=C2C=C1/C=C/3\C(=O)NC(=O)S3
Procedure, shortened: as §1

[6] = compound: C1=CC=C(C=C1)C2=NC(=C(N2)C3=CC=NC=C3)C4=CC(=C(C=C4)Cl)O
Procedure, shortened: as §1

[7] = compound: C1=CC=C2C(=C1)C3=NNC4=CC=CC(=C43)C2=O
Procedure, shortened: as §1

[8] = compound: C1CCN(C1)C(=O)NC2=CC=CC(=C2)NC3=NC=C(C(=N3)NCCC4=CN=CN4)Br
Procedure, shortened: as §1

[9] = compound: C1CN(CCC1(CC2=CC=C(C=C2)Cl)N)C3=NC=NC4=C3C=CN4
Procedure, shortened: as §1

IRAK-1-4 Inhibitor I = compound: C1COCCN1CCN2C3=CC=CC=C3N=C2NC(=O)C4=CC(=CC=C4)[N+](=O)[O-] [IRAK-1-4 Inhibitor I]
Procedure, shortened: as §1

ibrutinib = compound: C=CC(=O)N1CCC[C@@H](n2nc(-c3ccc(Oc4ccccc4)cc3)c3c(N)ncnc32)C1 [ibrutinib]
Procedure, shortened: as §1

[10] = compound: CC(=O)c1cnc2ccc(-c3cc(Cl)c(O)c(Cl)c3)nc2c1N[C@H]1CC[C@H](CN(C)C)CC1
Procedure, shortened: as §1

ralimetinib = compound: CC(C)(C)Cn1c(N)nc2ccc(-c3[nH]c(C(C)(C)C)nc3-c3ccc(F)cc3)nc21 [ralimetinib]
Procedure, shortened: as §1

[11] = compound: CC(C)(O)CC(=O)NCCn1ccc2ncnc(Nc3ccc(Oc4cccc(C(F)(F)F)c4)c(Cl)c3)c21
Procedure, shortened: as §1

[12] = compound: CC(C)C1=C2N=C(C=C(N2N=C1)NCC3=CC=CC=C3)NCCCCCCN
Procedure, shortened: as §1

[13] = compound: CC(C)C[C@@H](C=O)NC(=O)[C@H](CC(C)C)NC(=O)[C@H](CC(C)C)NC(=O)OCc1ccccc1
Procedure, shortened: as §1

pinometostat = compound: CC(C)N(C[C@H]1O[C@@H](n2cnc3c(N)ncnc32)[C@H](O)[C@@H]1O)[C@H]1C[C@@H](CCc2nc3cc(C(C)(C)C)ccc3[nH]2)C1 [pinometostat]
Procedure, shortened: as §1

[14] = compound: CC1=C(C(CC(=O)N1)C2=CC=C(C=C2)C(F)(F)F)C(=O)NC3=C(C=C4C(=C3)C=NN4)F
Procedure, shortened: as §1

[15] = compound: CC1=C(C2=C(C=C1)C(=O)C3=CC=CC=C3N2CCCN)C
Procedure, shortened: as §1

Chain of UniProt Q9ULC5 (Q9ULC5 whole entry, looked up): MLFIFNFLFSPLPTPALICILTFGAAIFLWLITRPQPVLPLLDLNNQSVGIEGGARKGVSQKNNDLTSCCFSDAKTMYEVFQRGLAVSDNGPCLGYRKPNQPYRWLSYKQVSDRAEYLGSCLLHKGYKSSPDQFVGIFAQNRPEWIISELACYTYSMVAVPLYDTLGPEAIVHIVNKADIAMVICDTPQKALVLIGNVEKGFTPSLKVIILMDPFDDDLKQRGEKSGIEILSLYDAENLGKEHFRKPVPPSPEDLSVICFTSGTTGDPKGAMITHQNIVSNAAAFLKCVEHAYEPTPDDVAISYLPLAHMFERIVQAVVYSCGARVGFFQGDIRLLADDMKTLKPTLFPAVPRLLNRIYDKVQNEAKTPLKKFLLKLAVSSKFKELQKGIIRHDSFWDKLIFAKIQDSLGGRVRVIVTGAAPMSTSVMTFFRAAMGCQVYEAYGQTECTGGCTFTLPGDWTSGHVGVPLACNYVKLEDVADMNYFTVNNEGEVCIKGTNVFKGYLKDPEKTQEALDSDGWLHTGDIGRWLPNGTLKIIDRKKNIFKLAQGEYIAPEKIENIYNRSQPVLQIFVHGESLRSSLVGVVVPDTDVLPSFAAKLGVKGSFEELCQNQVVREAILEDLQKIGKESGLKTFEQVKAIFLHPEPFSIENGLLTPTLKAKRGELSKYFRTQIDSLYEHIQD
Chain of UniProt P30043 (P30043 whole entry, looked up): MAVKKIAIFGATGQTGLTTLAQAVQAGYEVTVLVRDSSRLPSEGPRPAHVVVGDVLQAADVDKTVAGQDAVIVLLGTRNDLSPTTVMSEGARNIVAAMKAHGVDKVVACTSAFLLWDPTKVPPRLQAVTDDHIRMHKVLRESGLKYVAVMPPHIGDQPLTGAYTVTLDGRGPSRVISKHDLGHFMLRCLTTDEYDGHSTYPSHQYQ
Chain of UniProt Q96F25 (Q96F25 whole entry, looked up): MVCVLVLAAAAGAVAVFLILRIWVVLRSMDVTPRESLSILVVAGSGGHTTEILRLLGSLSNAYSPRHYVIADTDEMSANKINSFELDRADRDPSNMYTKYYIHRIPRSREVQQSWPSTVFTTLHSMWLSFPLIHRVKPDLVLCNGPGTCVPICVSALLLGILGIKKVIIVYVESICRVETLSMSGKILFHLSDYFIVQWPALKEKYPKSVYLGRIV
Chain of UniProt O15254 (O15254 whole entry, looked up): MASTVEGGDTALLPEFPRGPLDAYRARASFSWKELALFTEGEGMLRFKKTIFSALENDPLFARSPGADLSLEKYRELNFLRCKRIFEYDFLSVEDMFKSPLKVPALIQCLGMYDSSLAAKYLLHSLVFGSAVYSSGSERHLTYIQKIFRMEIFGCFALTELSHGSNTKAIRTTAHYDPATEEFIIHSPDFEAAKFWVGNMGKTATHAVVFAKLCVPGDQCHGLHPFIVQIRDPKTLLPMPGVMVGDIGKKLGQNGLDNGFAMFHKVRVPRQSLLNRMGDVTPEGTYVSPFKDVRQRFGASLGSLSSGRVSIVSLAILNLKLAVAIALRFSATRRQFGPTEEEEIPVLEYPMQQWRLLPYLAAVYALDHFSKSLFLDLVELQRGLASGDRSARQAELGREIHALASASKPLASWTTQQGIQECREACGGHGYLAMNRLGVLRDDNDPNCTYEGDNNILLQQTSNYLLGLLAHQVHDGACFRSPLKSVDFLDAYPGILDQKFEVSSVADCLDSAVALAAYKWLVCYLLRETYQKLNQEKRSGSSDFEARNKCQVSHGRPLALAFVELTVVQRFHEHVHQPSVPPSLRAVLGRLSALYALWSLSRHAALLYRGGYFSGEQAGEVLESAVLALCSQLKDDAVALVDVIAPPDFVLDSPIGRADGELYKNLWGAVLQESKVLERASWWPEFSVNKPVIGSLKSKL
Chain of UniProt Q96P47 (Q96P47 whole entry, looked up): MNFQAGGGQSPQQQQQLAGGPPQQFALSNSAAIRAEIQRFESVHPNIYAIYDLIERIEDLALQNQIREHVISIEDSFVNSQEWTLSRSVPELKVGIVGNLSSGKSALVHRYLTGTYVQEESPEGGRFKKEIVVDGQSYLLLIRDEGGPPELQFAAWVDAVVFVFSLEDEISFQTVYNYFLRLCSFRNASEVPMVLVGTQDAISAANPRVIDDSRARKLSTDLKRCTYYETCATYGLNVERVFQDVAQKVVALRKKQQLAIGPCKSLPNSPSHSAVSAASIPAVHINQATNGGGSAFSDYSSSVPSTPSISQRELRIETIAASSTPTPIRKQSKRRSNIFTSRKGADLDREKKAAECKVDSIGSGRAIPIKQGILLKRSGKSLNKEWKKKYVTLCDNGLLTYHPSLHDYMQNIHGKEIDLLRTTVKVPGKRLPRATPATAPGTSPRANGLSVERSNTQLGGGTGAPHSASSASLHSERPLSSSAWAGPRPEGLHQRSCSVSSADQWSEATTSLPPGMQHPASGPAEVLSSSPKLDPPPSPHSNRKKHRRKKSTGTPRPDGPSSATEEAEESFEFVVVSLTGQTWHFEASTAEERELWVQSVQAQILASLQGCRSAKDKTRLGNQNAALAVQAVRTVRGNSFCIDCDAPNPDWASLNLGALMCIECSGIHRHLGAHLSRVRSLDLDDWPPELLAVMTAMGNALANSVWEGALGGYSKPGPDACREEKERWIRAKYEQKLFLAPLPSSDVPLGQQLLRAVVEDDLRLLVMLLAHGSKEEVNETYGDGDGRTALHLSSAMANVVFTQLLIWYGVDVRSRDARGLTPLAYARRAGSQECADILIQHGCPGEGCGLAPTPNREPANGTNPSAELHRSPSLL
Chain of UniProt Q9UKV3 (Q9UKV3 whole entry, looked up): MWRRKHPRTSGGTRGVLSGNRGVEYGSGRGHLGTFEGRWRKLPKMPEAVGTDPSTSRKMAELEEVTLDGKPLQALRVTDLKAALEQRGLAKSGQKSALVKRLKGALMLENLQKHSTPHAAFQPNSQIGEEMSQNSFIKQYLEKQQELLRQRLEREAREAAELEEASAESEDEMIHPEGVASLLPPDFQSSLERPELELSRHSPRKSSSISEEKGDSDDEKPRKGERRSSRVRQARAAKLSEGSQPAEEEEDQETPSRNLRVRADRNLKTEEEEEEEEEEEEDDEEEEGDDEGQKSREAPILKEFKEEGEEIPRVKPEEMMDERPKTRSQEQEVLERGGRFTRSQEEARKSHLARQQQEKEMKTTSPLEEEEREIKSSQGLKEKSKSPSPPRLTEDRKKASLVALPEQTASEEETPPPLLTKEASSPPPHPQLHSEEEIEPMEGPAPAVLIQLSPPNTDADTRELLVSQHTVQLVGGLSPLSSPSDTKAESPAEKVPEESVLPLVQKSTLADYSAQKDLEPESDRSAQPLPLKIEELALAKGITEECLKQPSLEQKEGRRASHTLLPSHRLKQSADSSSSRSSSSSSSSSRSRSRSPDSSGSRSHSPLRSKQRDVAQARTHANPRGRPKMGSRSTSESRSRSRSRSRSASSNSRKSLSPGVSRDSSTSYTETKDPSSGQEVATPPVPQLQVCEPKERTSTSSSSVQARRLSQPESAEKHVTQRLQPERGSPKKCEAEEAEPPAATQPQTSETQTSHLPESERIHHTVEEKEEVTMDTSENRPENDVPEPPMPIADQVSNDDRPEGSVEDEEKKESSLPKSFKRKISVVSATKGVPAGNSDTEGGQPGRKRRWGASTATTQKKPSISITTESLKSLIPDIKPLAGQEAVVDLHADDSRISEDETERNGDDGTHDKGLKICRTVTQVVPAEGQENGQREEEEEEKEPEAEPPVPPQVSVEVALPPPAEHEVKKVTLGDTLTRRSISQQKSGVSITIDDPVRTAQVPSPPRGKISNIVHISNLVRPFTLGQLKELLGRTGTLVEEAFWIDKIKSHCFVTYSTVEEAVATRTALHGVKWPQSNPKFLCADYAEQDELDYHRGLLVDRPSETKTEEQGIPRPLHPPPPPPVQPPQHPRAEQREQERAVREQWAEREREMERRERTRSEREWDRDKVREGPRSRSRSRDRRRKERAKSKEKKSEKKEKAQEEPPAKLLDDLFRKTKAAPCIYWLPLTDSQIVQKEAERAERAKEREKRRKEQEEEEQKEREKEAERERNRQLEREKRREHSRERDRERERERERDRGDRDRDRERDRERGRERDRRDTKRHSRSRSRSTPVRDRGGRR
Chain of UniProt P30837 (P30837 whole entry, looked up): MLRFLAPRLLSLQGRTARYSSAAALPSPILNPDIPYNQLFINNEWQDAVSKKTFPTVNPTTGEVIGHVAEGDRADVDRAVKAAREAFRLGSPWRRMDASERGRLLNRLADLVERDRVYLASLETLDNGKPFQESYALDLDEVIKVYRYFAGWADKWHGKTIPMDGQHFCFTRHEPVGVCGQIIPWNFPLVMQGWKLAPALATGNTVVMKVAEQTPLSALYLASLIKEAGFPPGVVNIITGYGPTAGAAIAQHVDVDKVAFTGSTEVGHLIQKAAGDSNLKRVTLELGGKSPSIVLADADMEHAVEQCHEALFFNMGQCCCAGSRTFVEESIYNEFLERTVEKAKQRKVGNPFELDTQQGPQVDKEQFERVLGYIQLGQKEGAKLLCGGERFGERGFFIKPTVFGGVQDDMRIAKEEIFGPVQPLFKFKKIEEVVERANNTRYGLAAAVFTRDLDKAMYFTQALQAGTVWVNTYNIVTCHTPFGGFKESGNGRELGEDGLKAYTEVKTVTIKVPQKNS
Chain of UniProt P31749 (P31749 whole entry, looked up): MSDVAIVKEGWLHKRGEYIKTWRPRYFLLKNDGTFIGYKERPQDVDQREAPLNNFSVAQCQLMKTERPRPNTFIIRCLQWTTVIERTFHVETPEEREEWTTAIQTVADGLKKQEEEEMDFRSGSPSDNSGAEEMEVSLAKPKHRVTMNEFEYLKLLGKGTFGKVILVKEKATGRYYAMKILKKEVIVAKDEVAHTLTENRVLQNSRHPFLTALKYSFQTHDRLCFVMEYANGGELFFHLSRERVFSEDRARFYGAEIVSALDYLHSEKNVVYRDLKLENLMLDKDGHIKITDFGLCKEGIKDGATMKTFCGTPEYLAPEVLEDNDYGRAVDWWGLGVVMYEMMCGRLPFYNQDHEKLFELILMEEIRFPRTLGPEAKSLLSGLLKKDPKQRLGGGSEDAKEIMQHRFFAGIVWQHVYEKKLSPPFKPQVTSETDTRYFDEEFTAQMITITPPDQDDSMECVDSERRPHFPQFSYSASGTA

Target | log2 fold change (erlotinib) | log2 fold change [1] | log2 fold change [2] | log2 fold change [3] | log2 fold change [4] | log2 fold change [5] | log2 fold change [6] | log2 fold change [7] | log2 fold change [8] | log2 fold change [9] | log2 fold change (IRAK-1-4 Inhibitor I) | log2 fold change (ibrutinib) | log2 fold change [10] | log2 fold change (ralimetinib) | log2 fold change [11] | log2 fold change [12] | log2 fold change [13] | log2 fold change (pinometostat) | log2 fold change [14] | log2 fold change [15]
BRIX1 (UniProt Q8TDN6) | -0.093 | -0.05 | -0.415 | -0.089 | 0.003 | 0.046 | -0.046 | -0.167 | 0.017 | -0.387 | -0.1 | -0.011 | 0.021 | 0.133 | 0.091 | 0.137 | 0.041 | 0.361 | -0.051 | -1.43 (active)
BCAP29 isoform 2 (UniProt Q9UHQ4) | -0.02 | 0.002 | 0.077 | 0.062 | -0.026 | 0.086 | -0.034 | 0.038 | 0.062 | -0.022 | 0.051 | -0.014 | 0.011 | -0.094 | 0.111 | -0.106 | 0.007 | -0.012 | 0.026 | 0.052
AGAP3 isoform 4 (UniProt Q96P47) | 0.11 | 0 | -0.078 | -0.062 | 0.017 | 0.183 | -0.024 | -0.082 | -0.075 | 0.127 | -0.024 | -0.018 | -0.223 | 0.25 | 0.009 | -0.182 | -0.044 | 0.245 | -0.107 | -0.043
ALDH1B1 (UniProt P30837) | 0 | 0.073 | 0.066 | 0.081 | 0.062 | -0.009 | 0.044 | 0.065 | -0.028 | 0.043 | 0.051 | 0.031 | -0.009 | -0.004 | -0.072 | 0.132 | -0.01 | -0.022 | -0.054 | 0.221
ARL2BP (UniProt Q9Y2Y0) | -0.048 | 0.014 | 0.041 | -0.02 | 0.093 | 0.104 | 0.037 | -0.047 | -0.008 | -0.072 | -0.053 | -0.009 | 0.03 | 0.01 | -0.127 | -0.269 | -0.011 | -0.037 | -0.002 | -0.028
ACIN1 (UniProt Q9UKV3) | 0.116 | -0.1 | -0.033 | 0.006 | 0.051 | 0.007 | 0 | -0.012 | -0.041 | -0.038 | -0.052 | 0.004 | -0.155 | 0.063 | 0.043 | -0.022 | -0.026 | -0.006 | -0.017 | -0.369 (active)
ALG14 (UniProt Q96F25) | 0.111 | 0.018 | -0.128 | -0.085 | 0.084 | 0.088 | 0.053 | 0.002 | -0.061 | 0.014 | 0.007 | 0.104 | -0.157 | -0.12 | -0.115 | -0.098 | 0.093 | 0.038 | 0.002 | 0.195
BLVRB (UniProt P30043) | 0.03 | 0.112 | 0.237 (active) | -0.031 | -0.015 | 0.072 | 0.042 | 0.014 | 0.001 | 0.056 | 0.075 | 0.037 | 0.154 | 0.056 | -0.019 | -0.048 | -0.037 | -0.005 | -0.046 | 0.059
AP4S1 (UniProt Q9Y587) | -0.014 | -0.013 | -0.015 | 0.078 | -0.456 (active) | 0 |  | -0.111 |  |  | -0.061 | -0.12 | 0.008 |  | -0.079 | 0 |  | -0.145 | 0.027 | 
APAF1 (UniProt O14727) | 0.207 | 0.066 | -0.073 | 0.141 | 0.016 |  | 0.037 | 0.011 |  |  | 0.001 |  | -0.153 | -0.07 | -0.08 | -0.156 | 0.135 | 0.066 | 0.047 | 
ACOX3 (UniProt O15254) | 0.158 | -0.157 | -0.068 | 0.007 | -0.122 | -0.026 |  | 0.071 | 0.153 | 0.054 | 0.095 | 0.035 | -0.177 |  | 0.061 | 0.022 |  | -0.021 | -0.081 | -0.051
ACSL5 isoform 3 (UniProt Q9ULC5) | 0.044 | 0.039 | -0.021 | 0.028 | -0.029 | -0.011 | -0.007 | 0.047 | -0.003 | 0.061 | 0.02 | 0.03 | -0.017 | -0.03 | 0.014 | -0.354 (active) | -0.001 | 0.095 | 0.049 | 0.088
ATP6AP1 (UniProt Q15904) | -0.009 | -0.031 | -0.036 | 0.029 | -0.08 | -0.022 | -0.128 | -0.004 | 0.01 | -0.079 | -0.02 | 0 | -0.035 | 0.01 | 0.035 | -0.091 | 0.02 | 0.101 | 0.047 | -0.024
BAD (UniProt Q92934) | 0.049 | 0.079 | 0.022 | 0.124 | 0.083 | 0.023 | 0.01 | 0.025 |  |  | 0.057 | 0.024 | -0.061 | -0.054 | 0.077 | -0.04 | -0.041 | 0.012 | 0.065 | 
BSCL2 isoform 4 (UniProt Q96G97) | -0.024 | 0.088 | -0.016 | 0.052 | 0.06 | -0.012 |  | -0.045 | 0.045 | -0.001 |  | 0.069 | -0.109 |  | 0.003 | -0.219 |  |  | -0.122 | 0.023
AKT1 (UniProt P31749) | 0.095 | 0.034 | 0.101 | -0.067 | 0 | 0.184 | 0.117 | 0.059 | -0.026 | 0.164 | -0.014 | -0.244 | 0.03 | -0.023 | 0.01 | -0.141 | 0.07 | -0.051 | -0.161 | -0.038
ATF1 (UniProt P18846) | -0.058 | 0.244 | 0.129 | -0.054 | -0.221 | 0.023 |  | 0.039 | -0.117 | -0.024 |  | -0.02 | -0.02 |  | -0.07 | 0.081 |  |  | -0.04 | -0.127
